The values below come from PubChem BioAssay.

A short description of test [1]: small molecules captured by biotinylated probe aFSTL3 – biochemical, small-molecule microarray, fluorescence 635/667, stem cell growth factor project, primary screen (AID 1064).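 Also: measures binding of the biotinylated anti-FSTL3 antibody to printed compounds.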 Particulars: higher = more signal.
Test [2] is described as follows: binders from COS7 lysate, DM2A8 probe, primary screen, torsin A project, cell lysate, small-molecule microarray, fluorescence 635/667 (AID 1065). As to conditions: higher = more signal, COS7 lysate expressing mutant human TOR1A.
Test [3] in a line: small molecules captured by biotinylated probe aFGF2 – biochemical, small-molecule microarray, fluorescence 635/667, stem cell growth factor project, primary screen (AID 1067).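 Also: measures binding of biotinylated aFGF2 protein to printed compounds on slides; z-score merges feature fluorescence and signal-to-noise across triplicate slides.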 As to conditions: higher = more signal.
Test [4] is described as follows: small molecules captured by biotinylated probe aFGF10 – biochemical, small-molecule microarray, fluorescence 635/667, stem cell growth factor project, primary screen (AID 1071).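 Also: score merges 667 nm spot intensity and signal to noise from triplicate slides.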 As to conditions: higher = more signal.
The target of test [5] is Neurogenic locus notch homolog protein 2 (Homo sapiens) (UniProt Q04721). As to the kind of experiment: small molecules binding Notch2 protein – biochemical, small-molecule microarray, 635 nm fluorescence, stem cell growth factors, primary screen (AID 1073). Particulars: higher = more signal.
Chain of Neurogenic locus notch homolog protein 2 (Homo sapiens) (Q04721 whole entry, looked up, canonical isoform): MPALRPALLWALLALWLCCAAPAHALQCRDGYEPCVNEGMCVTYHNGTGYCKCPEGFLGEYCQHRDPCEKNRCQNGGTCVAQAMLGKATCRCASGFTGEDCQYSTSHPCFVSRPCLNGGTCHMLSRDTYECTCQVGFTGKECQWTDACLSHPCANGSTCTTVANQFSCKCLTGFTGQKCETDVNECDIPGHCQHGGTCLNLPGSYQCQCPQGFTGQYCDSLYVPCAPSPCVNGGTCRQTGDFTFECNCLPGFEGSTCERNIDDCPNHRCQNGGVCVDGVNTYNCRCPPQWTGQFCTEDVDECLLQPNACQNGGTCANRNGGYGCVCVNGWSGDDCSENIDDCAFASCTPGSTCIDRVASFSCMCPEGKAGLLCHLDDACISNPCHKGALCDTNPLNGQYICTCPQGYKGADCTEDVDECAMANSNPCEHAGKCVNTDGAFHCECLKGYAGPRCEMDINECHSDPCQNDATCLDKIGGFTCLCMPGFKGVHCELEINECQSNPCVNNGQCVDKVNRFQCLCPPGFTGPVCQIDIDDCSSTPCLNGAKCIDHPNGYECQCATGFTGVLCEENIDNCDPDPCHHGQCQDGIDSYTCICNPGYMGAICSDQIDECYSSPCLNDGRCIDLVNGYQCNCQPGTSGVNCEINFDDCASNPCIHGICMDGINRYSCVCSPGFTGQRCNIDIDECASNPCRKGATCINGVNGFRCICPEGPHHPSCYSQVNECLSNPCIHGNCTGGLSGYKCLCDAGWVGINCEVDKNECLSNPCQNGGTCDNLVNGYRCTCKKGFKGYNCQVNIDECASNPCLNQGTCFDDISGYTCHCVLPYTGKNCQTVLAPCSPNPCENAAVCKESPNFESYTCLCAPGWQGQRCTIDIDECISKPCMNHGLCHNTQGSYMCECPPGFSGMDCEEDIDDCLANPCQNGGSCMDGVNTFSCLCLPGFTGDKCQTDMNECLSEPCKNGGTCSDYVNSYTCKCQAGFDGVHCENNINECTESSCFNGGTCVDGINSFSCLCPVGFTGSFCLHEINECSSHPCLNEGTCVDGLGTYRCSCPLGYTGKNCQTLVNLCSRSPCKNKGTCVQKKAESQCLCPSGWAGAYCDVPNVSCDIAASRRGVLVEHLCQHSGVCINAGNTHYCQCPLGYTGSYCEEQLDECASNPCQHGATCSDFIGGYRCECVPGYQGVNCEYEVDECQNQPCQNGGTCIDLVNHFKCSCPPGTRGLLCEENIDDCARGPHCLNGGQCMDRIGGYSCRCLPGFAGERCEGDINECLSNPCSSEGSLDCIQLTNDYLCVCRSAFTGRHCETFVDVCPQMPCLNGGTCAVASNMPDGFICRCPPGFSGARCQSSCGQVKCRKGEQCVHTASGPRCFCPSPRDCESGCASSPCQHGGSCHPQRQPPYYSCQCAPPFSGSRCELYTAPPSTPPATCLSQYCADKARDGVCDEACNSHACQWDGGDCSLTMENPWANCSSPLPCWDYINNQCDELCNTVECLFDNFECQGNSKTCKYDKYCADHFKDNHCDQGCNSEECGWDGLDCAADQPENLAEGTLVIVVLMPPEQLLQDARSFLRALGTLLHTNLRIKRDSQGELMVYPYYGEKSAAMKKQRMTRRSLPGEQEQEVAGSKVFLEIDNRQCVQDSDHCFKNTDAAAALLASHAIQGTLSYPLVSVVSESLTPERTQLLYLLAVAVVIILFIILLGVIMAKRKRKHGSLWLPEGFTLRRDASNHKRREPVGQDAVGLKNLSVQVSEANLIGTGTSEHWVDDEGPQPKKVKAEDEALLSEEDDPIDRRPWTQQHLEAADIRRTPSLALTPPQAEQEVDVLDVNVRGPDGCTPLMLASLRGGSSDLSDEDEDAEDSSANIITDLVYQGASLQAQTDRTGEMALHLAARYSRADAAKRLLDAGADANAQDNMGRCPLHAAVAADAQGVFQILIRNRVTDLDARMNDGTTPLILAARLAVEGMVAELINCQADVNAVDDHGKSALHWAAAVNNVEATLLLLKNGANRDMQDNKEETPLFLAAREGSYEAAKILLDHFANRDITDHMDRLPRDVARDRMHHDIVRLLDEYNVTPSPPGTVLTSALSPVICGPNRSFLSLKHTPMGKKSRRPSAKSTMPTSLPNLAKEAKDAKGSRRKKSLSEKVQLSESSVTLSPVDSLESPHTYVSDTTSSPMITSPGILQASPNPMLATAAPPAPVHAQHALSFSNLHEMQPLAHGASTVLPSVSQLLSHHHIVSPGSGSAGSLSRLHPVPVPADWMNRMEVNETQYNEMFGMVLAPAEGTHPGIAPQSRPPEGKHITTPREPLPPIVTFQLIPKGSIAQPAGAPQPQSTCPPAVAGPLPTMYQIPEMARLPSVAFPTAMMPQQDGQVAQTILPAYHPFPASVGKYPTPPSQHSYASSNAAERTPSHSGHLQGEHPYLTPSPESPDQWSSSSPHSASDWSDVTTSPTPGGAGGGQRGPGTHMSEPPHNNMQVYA
The target of test [6] is Pro-neuregulin-1, membrane-bound isoform (Homo sapiens) (UniProt Q02297). Put plainly: small molecules binding neuregulin-1 protein – biochemical, small-molecule microarray, fluorescence 635/667, psychiatric disease protein project, primary screen (AID 1075).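 Also: score combines 667 nm spot fluorescence with signal to noise.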 Particulars: NRG1 binding, 635 nm fluorescence, higher = more signal.
Chain of Pro-neuregulin-1, membrane-bound isoform (Homo sapiens) (Q02297 whole entry, looked up, the tested form may be a part, canonical isoform): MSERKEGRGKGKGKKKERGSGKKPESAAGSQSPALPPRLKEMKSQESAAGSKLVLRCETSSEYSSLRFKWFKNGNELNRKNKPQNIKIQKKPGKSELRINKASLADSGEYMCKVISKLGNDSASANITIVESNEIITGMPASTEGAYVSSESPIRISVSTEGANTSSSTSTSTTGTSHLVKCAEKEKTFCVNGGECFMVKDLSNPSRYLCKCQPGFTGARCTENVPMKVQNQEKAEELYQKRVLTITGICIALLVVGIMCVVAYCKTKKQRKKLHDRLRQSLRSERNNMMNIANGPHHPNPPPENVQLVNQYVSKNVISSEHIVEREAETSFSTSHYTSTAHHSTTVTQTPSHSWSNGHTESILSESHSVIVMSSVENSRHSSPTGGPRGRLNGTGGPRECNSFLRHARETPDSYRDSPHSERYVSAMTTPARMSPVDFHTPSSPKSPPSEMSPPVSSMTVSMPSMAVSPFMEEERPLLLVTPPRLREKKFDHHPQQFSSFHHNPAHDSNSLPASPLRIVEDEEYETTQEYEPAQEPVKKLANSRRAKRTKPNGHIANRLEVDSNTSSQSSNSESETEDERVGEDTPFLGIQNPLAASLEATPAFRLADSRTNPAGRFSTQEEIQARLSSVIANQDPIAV
In test [7] the test system is Neuregulin-1 EGF-like domain. As to the kind of experiment: small molecules binding NRG1 EGF domain – biochemical, small-molecule microarray, 635 nm fluorescence, primary screen (AID 1081).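 Also: binding of the protein to compounds printed on small-molecule microarray slides.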 Particulars: higher = more signal.
Test [8] in a line: FRG1 expression reporter modulators in myotubes – cell-based, C2C12 myotubes, firefly/Renilla luciferase, luminescence, FRG1 inhibition for FSHD, primary screen (AID 1084). As to conditions: FRG1 promoter luciferase, higher = more signal, called active from +8 up or from −8 down.
Test [9] is described as follows: small molecules captured by biotinylated probe aFST – biochemical, small-molecule microarray, fluorescence 635/667, stem cell growth factor project, primary screen (AID 1086).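 Also: score merges 667 nm fluorescence with signal-to-noise of each printed compound spot.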 As to conditions: higher = more signal.
A short description of test [10]: binders of probe aHhip on microarray, primary screen, stem cell growth factor project, biochemical, small-molecule microarray, fluorescence 635/667 (AID 1087).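 Also: score merges spot fluorescence at 667nm with spot signal to noise ratio.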 Particulars: higher = more signal.
Test [11] deals with PRMT1 (protein arginine N-methyltransferase 1). Put plainly: small molecules binding arginine methyltransferase PRMT1 – biochemical, small-molecule microarray, 635 nm fluorescence, primary screen (AID 1088).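 Also: binding of Prmt1 protein to compounds spotted on small-molecule microarray slides.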 Particulars: higher = more signal.
A short description of test [12]: growth effects on S. cerevisiae YJM789 – YJM789 clinical isolate, OD600, 24 h, basal, primary screen (AID 1089).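 Also: growth of clinical yeast isolate S. cerevisiae YJM 789 seeded 1000 cells per well; test concentration not given here.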 Particulars: higher = more signal, called active from +8 up or from −8 down.
Test [13] can be described thus: S. pombe growth modifiers, basal conditions – strain 972, OD600, 24 h, no modulator, primary screen (AID 1090).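 Also: basal condition with compound alone and no growth modifier present; test concentration not given here.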 Particulars: S. pombe 972 growth, higher = more signal, called active from +8 up or from −8 down.
Test [14] can be described thus: budding yeast growth modifiers under rapamycin – strain BY4716, OD600, 96 h, primary screen (AID 1091). Also: test concentration not given here. As to conditions: S. cerevisiae BY4716 + rapamycin, higher = more signal, called active from +8 up or from −8 down.
The target of test [15] is Torsin-1A-interacting protein 2 (Homo sapiens) (UniProt Q8NFQ8). As to the kind of experiment: small molecules binding lysate-expressed LULL1 – cell lysate, human LULL1 lysate, 635/667 nm fluorescence, primary screen (AID 1092).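 Also: score merges per-feature 667 nm fluorescence with signal-to-noise.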 Particulars: small-molecule microarray, hLULL1 lysate binding, 635 nm fluorescence; higher = more signal.
Chain of Torsin-1A-interacting protein 2 (Homo sapiens) (Q8NFQ8 whole entry, looked up): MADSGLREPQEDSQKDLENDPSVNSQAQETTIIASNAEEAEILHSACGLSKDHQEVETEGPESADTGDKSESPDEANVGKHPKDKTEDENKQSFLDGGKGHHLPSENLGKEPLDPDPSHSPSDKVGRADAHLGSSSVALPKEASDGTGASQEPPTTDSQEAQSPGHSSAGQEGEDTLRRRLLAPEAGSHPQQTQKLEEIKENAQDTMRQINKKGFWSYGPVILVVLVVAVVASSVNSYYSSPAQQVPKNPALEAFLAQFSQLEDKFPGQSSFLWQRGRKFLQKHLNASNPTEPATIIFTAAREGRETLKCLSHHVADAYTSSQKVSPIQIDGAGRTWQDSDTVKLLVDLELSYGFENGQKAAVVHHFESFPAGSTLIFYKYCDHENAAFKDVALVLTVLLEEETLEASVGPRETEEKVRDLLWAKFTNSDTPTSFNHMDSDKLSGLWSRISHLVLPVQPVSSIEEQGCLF
The nature of test [16]: optical density change of DRC41 E. coli – strain DRC41, OD650, 24 h, E. coli filamentation project, primary screen (AID 1093).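 Also: MC1000 strain lacking acrAB efflux and sulA so SOS filamentation is blocked; test concentration not given here.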 As to conditions: E. coli DRC41 growth, higher = more signal, called active from +8 up or from −8 down.
The nature of test [17]: probe aLefty2 binding to arrayed compounds – biochemical, biotinylated probe, 635/667 nm fluorescence, primary screen (AID 1094).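 Also: score merges spot fluorescence near 667 nm with spot signal-to-noise ratio.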 As to conditions: small-molecule microarray, higher = more signal.
The test system of test [18] is Noggin (protein binding on small-molecule microarray). Put plainly: small molecules binding Noggin protein – biochemical, 635/667 nm fluorescence, primary screen (AID 1095).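 Also: score merges 667 nm feature fluorescence with signal to noise over triplicate slides.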 Particulars: 635 nm fluorescence, higher = more signal.
Test [19] addresses Neurogenic locus notch homolog protein 3 (Homo sapiens) (UniProt Q9UM47). Put plainly: small molecules binding NOTCH3 protein – biochemical, 635/667 nm fluorescence, primary screen (AID 1096). Particulars: small-molecule microarray, 635 nm fluorescence, higher = more signal.
The nature of test [20]: probe aEGFR binding to arrayed compounds – biochemical, biotinylated probe, 635/667 nm fluorescence, primary screen (AID 1097).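 Also: probe is a biotinylated anti-EGFR antibody binding compounds printed on slides; score combines fluorescence near 667 nm and signal to noise of each spot.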 Particulars: small-molecule microarray, higher = more signal.

Activity calls are given as the source filed them.

In the case of `C/C=C/CN(C(=O)C#Cc1ccccc1)[C@H](CO[Si](C)(C)C(C)(C)C)c1ccccc1`, the composite z-score in test [1] is 0.15; in test [2], 0.183; in test [3] it was -0.237; in [4], -0.77; in test [5], -1.58; in [6], -0.339. In addition, the composite z-score in test [7] was -0.164; in [9], -0.967; in test [10] it was -0.435; in test [11] it was 0.437; in test [15], 0.571; in test [17], -0.192. In addition, the composite z-score is -1.01 in test [18], -1.35 in test [19] and -0.595 in test [20]. The z-score in test [8] is -3.24 (inactive); in test [12] it was -0.185 (inactive); in [13] it was -0.463 (inactive); in test [14], -0.177 (inactive); in [16], 2.76 (inactive).

For the compound `COCCOC(=O)N1C(=O)[C@@]2(c3ccccc31)[C@H](C(N)=O)[C@H]1C(=O)O[C@H](c3ccccc3)[C@H](c3ccccc3)N1[C@@H]2c1ccc(OCCO)cc1`, the composite z-score in test [1] is -0.4; in test [2], 1.06; in test [3], 0.0445; in [4], 0.257; in test [5], 0.995; in test [6], 1.59. The composite z-score in [7] is 1.21; in [9] it was 0.239; in [10], 0.0854; in test [11], 1.54; in [15] it was 2.58; in [17], -0.0862. Further, the composite z-score is 1.61 in test [18], 1.14 in [19] and -0.132 in test [20]. For the same compound, the z-score in test [8] was 0.341 (inactive); in test [12], 2.25 (inactive); in test [13], 0.601 (inactive); in test [14], 4.25 (inactive); in test [16] it was 0.935 (inactive).

For `[N-]=[N+]=NCc1ccccc1[C@@H]1OC(c2ccc(OCCCO)cc2)=N[C@]1(Cc1ccccc1)C(=O)NCc1ccccc1`, the composite z-score is -0.158 in [1]; -0.649 in [2]; 0.227 in [3]; 0.22 in [4]; 1.3 in test [5]; 1.56 in test [6]. Further, the composite z-score in test [7] stood at 0.744; in test [9] it was 0.846; in test [10], 0.0373; in test [11], 0.872; in [15], 3.12; in [17] it was 0.239. The values for the composite z-score in [18], in test [19] and in test [20] were -0.0171, 0.672 and -0.117, respectively. In addition, the z-score in test [8] was -2.16 (inactive); in test [12], 1.26 (inactive); in [13], 0.8 (inactive); in test [14] it was 8.96 (active); in test [16] it was 0.615 (inactive).

Take `O=C1c2ccccc2[C@](Cc2ccccc2I)(C(=O)O)[C@H](c2ccc(CO)cc2)N1Cc1ccccc1`: the composite z-score is 0.877 in test [1]; 0.996 in [2]; -0.101 in test [3]; 0.0611 in test [4]; 0.19 in test [5]; 1.51 in test [6]. For the same compound, the composite z-score in [7] was 1.23; in [9] it was -0.0119; in test [10] it was -0.226; in test [11], 1.55; in test [15] it was 2.5; in test [17] it was 0.0299. The composite z-score in test [18] is -0.57; in [19] it was -0.0277; in test [20], -0.027. For the same compound, the z-score is -1.1 (inactive) in test [8]; -2.23 (inactive) in test [12]; -0.912 (inactive) in test [13]; -1.22 (inactive) in [14]; 0.66 (inactive) in [16].

`O=C1C2C=CC(C(O)c3ccc([N+](=O)[O-])cc3)N(Nc3ccccc3)C2C(=O)N1c1ccccc1` (stereo not given): the composite z-score in [1] was -0.228; in test [2], 0.0467; in [3], 0.0589; in test [4], -0.115; in test [5] it was 1.4; in [6], 1.07. Further, the composite z-score in test [7] was 1.25; in [9], 0.564; in test [10] it was 0.211; in test [11], 0.44; in test [15] it was 2.68; in test [17], -0.0469. For the same compound, the results for the composite z-score in test [18], in [19] and in [20] were -0.456, 1.03 and -0.0509, respectively. The z-score in test [8] was -0.699 (inactive); in test [12] it was -0.247 (inactive); in [13] it was 0.485 (inactive); in [14], 0.495 (inactive); in test [16] it was -0.8 (inactive).

`CO[C@H]1O[C@H](CO)[C@@H](OC(=O)Nc2ccccc2)[C@@H]2OC(=O)[C@H](Cc3ccccc3)C/C=C/C[C@@H](Cc3ccccc3)C(=O)O[C@@H]12`: the composite z-score amounted to 0.146 in test [1]; 0.779 in test [2]; 0.0732 in [3]; 0.775 in [4]; 1.48 in [5]; 1.14 in [6]. In addition, the composite z-score in [7] was 1.04; in test [9], 0.654; in test [10], -0.0296; in test [11] it was 1.55; in test [15], 2.58; in test [17] it was -0.104. Moreover, the composite z-score in test [18] was determined as 0.107; in [19] it was 0.702; in [20] it was 0.0308. Also, the z-score is -1.64 (inactive) in test [8]; -1.03 (inactive) in [12]; -0.0378 (inactive) in [13]; 1.9 (inactive) in test [14]; 0.588 (inactive) in [16].

Regarding `CCOC(=O)C[C@H]1[C@H](OC(=O)c2ccc(-c3ccccc3)cc2)[C@@H](NC(=O)CC(C)C)c2cc(OCCCO)ccc2N1C(=O)Cc1ccc(OC)cc1`, the composite z-score in [1] was 0.0706; in test [2], 0.445; in test [3], -0.0131; in test [4], 0.135; in [5], 0.119; in [6], 0.828. The composite z-score in [7] is -0.023; in test [9] it was 0.367; in test [10], 0.77; in [11], 0.403; in [15], 0.734; in test [17], 0.19. Moreover, the composite z-score in test [18] is -0.316; in test [19], -0.117; in [20] it was -0.0084. In addition, the z-score was -0.33 (inactive) in [8]; -1.15 (inactive) in test [12]; -0.218 (inactive) in [13]; 0.143 (inactive) in test [14]; -1.1 (inactive) in test [16].

Consider `COc1ccc(CCNC(=O)[C@@]2(C)c3ccccc3C(=O)N(Cc3cc(C(F)(F)F)cc(C(F)(F)F)c3)[C@H]2c2ccc(CO)cc2)cc1`, for which the composite z-score was 1.42 in test [1]; 1.35 in test [2]; 0.383 in test [3]; -0.27 in test [4]; -0.57 in [5]; 1.73 in [6]. The composite z-score stood at 1.3 in test [7]; 0.169 in [9]; 1.69 in test [10]; 1.53 in test [11]; 1.7 in [15]; 0.795 in test [17]. For the same compound, the composite z-score in test [18] is 0.179; in test [19], 0.0336; in test [20], 0.577. Also, the z-score is -1.62 (inactive) in test [8]; 0.182 (inactive) in test [12]; -0.836 (inactive) in test [13]; 1.09 (inactive) in [14]; 1.02 (inactive) in [16].

For the compound `CCOC(=O)C1=CC[C@@H](c2ccccc2)N(S(=O)(=O)c2ccc(C)cc2)[C@H]1C#N`, the composite z-score is -0.18 in [1]; -0.0196 in [2]; -0.0381 in test [3]; 0.848 in test [4]; 1.25 in test [5]; 0.741 in [6]. Further, the composite z-score in [7] is 1.29; in test [9] it was 1.1; in test [10], -0.191; in test [11], 0.811; in [15], 2.99; in [17] it was -0.0179. The composite z-score in [18] is -0.14; in test [19], 0.612; in [20] it was 0.0985. Besides, the z-score in [8] was 1.04 (inactive); in test [12] it was 0.0536 (inactive); in test [13], -1.06 (inactive); in [14], 0.281 (inactive); in test [16] it was -0.121 (inactive).
